The values below come from PubChem BioAssay (NCI).

This is part of a sample that, as a whole, favours compounds with a hit. Of some 83,000 tested, about 20% had one in any assay.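 A percent growth of 40 corresponds to 60% growth inhibition; 0 means no net growth; -100 means all cells died. Active threshold: below 10.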 Calls of active or inactive are those of the source.

This experiment concerns CAKI-1 renal. As to the kind of experiment: NCI-60 one-dose screen, 48 h (100 = growth as untreated, 0 = no growth, -100 = all killed). To be noted: 10 µM unless noted.
In the case of `O=C(CCCCCCSc1nc(-c2ccc(Cl)cc2)cc(-c2ccc(Cl)cc2)n1)NO`, the growth is 13.4% (inactive). The same measure for `O=C1CC(C(F)(F)F)Cc2nc3ccc(Br)cc3cc21` (stereo not given): 75.5% (inactive). The same measure for `COc1ccc(C2NC(=O)C(C#N)c3c2sc2c(F)cccc32)cc1` (stereo not given): 40% (inactive).

On to `CCCCCn1sc(=O)n(Cc2ccc(CNC(=O)OCc3ccc4cccc(O)c4n3)cc2)c1=O`, for which the growth was -74.9% (active). Consider `O=[N+]([O-])c1cccc(N=NNc2cccc([N+](=O)[O-])c2)c1`, for which the growth is 87.5% (inactive).

In the case of `CCN(CC)CCCOc1ccc2c(c1)O/C(=C\c1cccc(OC)c1)C2=O`, the growth was 87.4% (inactive). With `O=C(OCc1ccc2c(Cl)cc(Cl)c(O)c2n1)N1CCNCC1`, the growth was 27% (inactive). Regarding `C=CCCCCOc1ccccc1-c1cnc(OCCCCC=C)n1C`, the growth was 54.9% (inactive).

Turning to `CSc1nc(=S)c2nc(SC)n(-c3ccccc3)c2[nH]1`, the growth is 90.9% (inactive). `CC1Cc2c(Cl)ncnc2N(C)c2ccc(O)cc21` (stereo not given): the growth is 89.2% (inactive). For `Nc1nc(Nc2ccccc2)c2ncn(Cc3ccc4c(c3)OCO4)c2n1`, the growth was 31.5% (inactive). Consider `COc1ccc(-c2cc(-c3ccc(Cl)cc3)nc(SCCCCCCC(=O)NO)n2)cc1`, for which the growth was 4.58% (active). The figure for `COc1ccc(C(=O)CSc2nccc(Nc3ccc(C(=O)O)cc3)n2)cc1` is 97.7% (inactive); for `CC1(C)OC2[C@@H](CNC(=O)NC(=O)NC(=O)CI)O[C@@H](n3cnc4c(NC(=O)Nc5ccccc5)ncnc43)[C@H]2O1` (stereo not given in full) it is -69% (active).

For the compound `Cn1cc(-c2noc(-c3cn(C)c4ncc(F)cc34)n2)c2cc(Cl)ccc21`, the growth was 43.2% (inactive).
